Out of some 2,100 compounds screened, about 940 (45%) were called active. Inconclusive results (about 48%) are left out. So high a share suggests a set chosen from earlier hits. This is one part of the list. Values without a mark were called inactive. Calls come from the whole dose curve; as a rule, active = well fitted inhibition curve with a large enough effect; inconclusive = small, poorly fitted or top-dose-only effect; inactive = no such curve, though single readings can be large or run the other way.
Potency is the fitted concentration of half-maximal effect.

A short description of the assay: Confirmatory qHTS for Inhibitors of ATXN expression.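 For activity change, negative = inhibition: 0% = DMSO vehicle wells and -100% = medium-only wells without cells.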 Note: nearly all actives have a fitted effect of over 65% in size. The following applies: ATXN2-luciferase reporter cells, luminescence, 24 h; series mostly up to 57.5 µM; activity change, negative = inhibition: at the top concentration. The text has this:
PI: Daniel Scoles Ph.D. University of Utah School of Medicine, Salt Lake City, Utah MLPCN Grant: NS073009 Spinocerebellar ataxia type 2 (SCA2) is a multisystem neurodegenerative disease caused by a dominantly acting mutation leading to expansion of a polyQ domain in the ataxin-2 protein (ATXN2). SCA2 patients develop progressive ataxia and later lose function in other neuronal systems. Prominent parkinsonian signs develop in some patients. Like many neurodegenerative disorders, no symptomatic or disease-modifying treatments are known. The primary objective of the proposed research is to identify compounds inhibiting ATXN2 expression and to test them for efficacy in SCA2 mouse models. We have developed a cell-based assay paired with an in vivo mouse model using identical luciferase expression constructs. This approach takes advantage of an ATXN2-luciferase transgene, with the luciferase gene flanked by the upstream and downstream portions of the ATXN2 gene. Here we describe a 5-7 dose quantitative high thoroughput screen (qHTS) for compounds lowering ATXN2 expression. We screened the NIH Molecular Libraries Small Molecule Repository (MLSMR) and NCGC's mechanistically annotated (MIPE) and drug repurposing (NPC) collections of compounds for lowering expression of an ATXN2-luciferase reporter in HEK-293 cells. The assay is a multiplexed cell viability assay to ensure target reduction in the absence of cytotoxicity. Secondary qHTS assays included a CMV-luciferase reporter expressed in HEK-293 cells as well as a biochemical assay using recombinant luciferase to detect inhibitors of the reporter enzyme. Compounds that inhibit ATXN2 expression but is not cytotoxic were selected for confirmatory and secondary screens.
PROTOCOL TABLE (as described by Inglese J, Shamu CE and Guy RK. 2007) SEQUENCE No. (e.g., 1, 2, 3, etc.); PARAMETER (e.g., Cells, Incubation, Reagent, etc.); VALUE; DESCRIPTION. 1; Cells; 4 uL; white, solid bottom, 1536-well Greiner assay plate. 2; Incubation; 2 hr; 37 degree C in 5% humidified CO2. 3; Compounds; 23 nL; Kalypsis pintool (Wako USA) equipped with a 1536-well pin head. 4; Incubation; 24 hr; 37 degree C in 5% humidified CO2. 5; Reagent; 1 uL; Gly-Phe-7-Amino-4-trifluoromethylcoumarin. 6; Incubation; 30 min; 37 degree C in 5% humidified CO2. 7; Detection; Fluorescence; ViewLux plate reader (PerkinElmer). 8; Reagent; 3 uL; SteadyGlo luciferase solution (Promega). 9; Incubation; 5 min; room temperature. 10; Detection; Luminescence; ViewLux plate reader (PerkinElmer). NOTES (numbers refer to Sequence numbers above) 1. […] expressing ATXN2-luciferase reporter were suspended in phenol-red free DMEM and dispensed in assay plates using a Multidrop Combi dispenser (Thermo Fisher Scientific). Wells containing medium only were plated on each plate, and values were used to normalize (100% inhibition) in the luciferase and CellTiter-Fluor assays. 2. Assay plates were incubated. Evaporation was prevented by covering assay plates with metal lids containing holes to allow gas diffusion. 3. Compounds were added in a dose response manner with the final concentrations of 57, 11.4, 2.28, 0.46, 0.091, 0.018, 0.0037 uM. Vehicle-only plates, with DMSO being pin-transferred to columns 5-48, were inserted uniformly at the beginning and the end of each library to monitor and record any shifts in assay performance. 5. 125 uM Gly-Phe-7-Amino-4-trifluoromethylcoumarin (MP Biomedicals) working concentration was used at a final concentration of 25 uM. 7. To assess cell viability; the assay plates were read using the ViewLux high-throughput CCD imager (PerkinElmer), wherein single end-point fluorescence measurement was acquired (excitation 405/10; emission 540/25 nm). 8. Detection reagent SteadyGlo Luciferase (Promega) was added to the assay plate. 10. Luminescence is then measured on the ViewLux imager equipped with a clear emission filter using a 2 sec exposure. […]
On the technique in general: qHTS replaces the single test concentration by a dilution series.
For the compound `COc1cc(C(=O)NN=Cc2ccc(N(CCCl)CCCl)cc2)cc(OC)c1OC`, the Potency was 8.91 µM (active).
On to `CC(C)c1oc(=O)cc2c1[C@@H](O)[C@H]1OC(=O)[C@@]3(C)CC[C@@H](O)[C@@]2(C)C13` (stereo not given in full), for which the Potency was 3.16 µM (active).
Still for that read-out and setting: next, `COc1ccc(C[C@H]2NC[C@H](O)[C@H]2OC(C)=O)cc1`: 0.0282 µM (active); `Oc1c(Cl)cccc1Cc1cc(Cl)cc(Cl)c1O`: 15.8 µM (active).
Still for that read-out and setting: next, `COc1cccc2c1C(=O)c1c(O)c3c(c(O)c1C2=O)CC(O)(C(C)=NO)CC3OC1CC(N)C(O)C(C)O1` (stereo not given): 0.708 µM (active); `O=C(NN=Cc1ccc(N(CCCl)CCCl)cc1)c1cc(=O)[nH]c(=O)[nH]1`: 3.16 µM (active).
Regarding `COc1ccc(N=Cc2c(O)n(-c3ccc(C)cc3)c(=O)[nH]c2=O)cc1`, the “activity change, negative = inhibition” value is -15.9%.
`C[C@]12CC[C@H](O)C[C@H]1CC[C@@H]1C2CC[C@]2(C)[C@@H](C3=CC(=O)OC3)[C@@H](O)C[C@]12O` (stereo not given in full): the Potency was 0.355 µM (active).
Same read-out and setting: for `O=[N+]([O-])c1oc2ccc3ccccc3c2c1CCO` the value was 14.1 µM (active).
`C[C@@H]1O[C@@H](O[C@@H]2C=C3CC[C@@H]4C(CC[C@]5(C)[C@@H](c6ccc(=O)oc6)CC[C@]45O)[C@@]3(C)CC2)[C@H](O)[C@H](O)[C@H]1O` (stereo not given in full): the Potency is 0.112 µM (active).
Same read-out and setting: for `CCCCC(=O)N/N=C/c1c(O)n(CCC2=CCCCC2)c(=O)[nH]c1=O` the value was 15.8 µM (active); for `Cc1ccc(N2C(=O)NC(=O)/C(=C\c3cc(C)n(-c4sc5c(c4C#N)CCCC5)c3C)C2=O)cc1`, 10 µM (active).
Take `c1ccc2sc(N3CCNCC3)nc2c1`: the “activity change, negative = inhibition” value was -24.4%.
`COC1C(O)C(C)OC(OC2CCC3(C)C(CCC4C3C(O)CC3(C)C(C5=CC(=O)OC5)CCC43O)C2)C1O` (stereo not given): the Potency was 0.316 µM (active).
Same read-out and setting: for `CC12CCC(O)CC1CCC1C2CCC2(C)C(C3=CC(=O)OC3)C(O)CC12O` (stereo not given) the value was 3.16 µM (active).
On the same count and under the same terms, for `CCC(C)(O)C(=O)OC1C(=O)OC2CC3C(C)=CC(=O)C(O)C3(C)C3C4(O)OCC23C1C(C)C4O` (stereo not given) the value was 0.251 µM (active); for `CC(=O)OC1CC2(O)C3CCC4CC(O)CCC4(C)C3CCC2(C)C1C1=CC(=O)OC1` (stereo not given), 0.316 µM (active).
As for `CCC1CN2CCc3cc(OC)c(OC)cc3C2CC1CC1NCCc2c1[nH]c1ccc(O)cc21` (stereo not given), the Potency was 0.0398 µM (active).
Still for that read-out and setting: next, `COc1ccc(CC2C(=O)NC(C)C(=O)N(C)C3C(=O)N(C)C(Cc4ccc(O)c(c4)Oc4ccc(cc4)C3O)C(=O)NC(C)C(=O)NC(C)C(=O)N2C)cc1` (stereo not given): 0.316 µM (active).
Same read-out and setting: for `CC1OC(OC2C(O)CC(OC3C(O)CC(OC4CCC5(C)C(CCC6C5CCC5(C)C(C7=CC(=O)OC7)C(O)CC65O)C4)OC3C)OC2C)CC(O)C1O` (stereo not given) the value was 0.316 µM (active); for `Clc1ccc2[nH]c3c(c2c1)CCNC3`, 3.16 µM (active); for `COc1ccc(CC2NCC(O)C2OC(C)=O)cc1` (stereo not given), 0.224 µM (active).
Still for that read-out and setting: next, `Cc1cc(N(CCCl)CCCl)ccc1C=NNC(=O)c1cccnc1`: 1.58 µM (active).
On to `CC(C)(C)n1nnnc1C(CCc1ccccc1)N1CCC(n2c(=O)[nH]c3ccccc32)CC1` (stereo not given), for which the Potency is 28.2 µM (active).
The same measure, in the same setting: next, `CCC1(OC(=O)CN)C(=O)OCc2c1cc1n(c2=O)Cc2cc3ccccc3nc2-1` (stereo not given): 0.0398 µM (active); `Cc1ccc(N2C(=O)NC(=O)/C(=C/C=C/c3ccco3)C2=O)cc1`: 2.82 µM (active).
On the same count and under the same terms, for `CSCCC(c1nnnn1-c1c(C)cccc1C)N1CCC2(CC1)C(=O)NCN2c1ccccc1` (stereo not given) the value was 35.5 µM (active); for `O=c1[nH]c2ccccc2n1C1CCN(C(CCc2ccccc2)c2nnnn2C2CCCC2)CC1` (stereo not given), 22.4 µM (active); for `CCCCCCC(=O)N/N=C/c1c(O)n(CCc2ccccc2)c(=O)[nH]c1=O`, 12.6 µM (active).
`Cc1ccc(/C=C2\C(=O)NC(=S)N(c3ccccc3F)C2=O)s1`: the Potency was 3.16 µM (active).
The same measure, in the same setting: next, `COC(=O)c1nc(-c2ccc3c(n2)C(=O)C(N)=C(OC)C3=O)c(N)c(-c2ccc(OC)c(OC)c2O)c1C`: 14.1 µM (active); `CCCCCCC(=O)N/N=C/c1c(O)n(CCCC)c(=S)[nH]c1=O`: 15.8 µM (active); `CC[C@@]1(O)C(=O)OCc2c1cc1n(c2=O)Cc2cc3c(NC(=O)CN)cccc3nc2-1`: 0.112 µM (active).
Same read-out and setting: for `CN1CN(c2ccccc2)C2(CCN(CCCSc3ccccc3NC(=O)/C=C/c3ccccc3)CC2)C1=O` the value was 28.2 µM (active).
Still for that read-out and setting: for `N#Cc1ncc(N=Cc2ccc(N(CCCl)CCCl)cc2)s1` the value was 2 µM (active).
